In PubChem BioAssay AID1159580 (chemical genetic matrix, 2015):
Values joined by “and” are separate entries in the source; they are usually repeats but may differ in a detail not shown here. Equal values may be shown once. The whole screen tested about 5,500 compounds, of which about 2,000 (36%) were called active. Not shown: some 18% with an inconclusive outcome. Rule as the data show it: active = normalized growth mostly below about 0.91 (no sharp cut-off); inconclusive = no clear call, values can overlap the other calls; inactive = mostly above about 0.92. Some of the results follow.

Experiment: chemical genetic growth profiling, strain panel (AID 1159580);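 also: tested at 20 µM; growth read once vehicle control cultures reached saturation at 30 °C; 1 = growth at the plate median or of vehicle wells; lower values mean less growth of the strain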
Conditions: S. cerevisiae deletion strains, growth OD

Measured: normalized growth

CC(C)C1CCC(C(=O)N[C@@H](Cc2ccccc2)C(=O)O)CC1 (some centres not stated)
inactive: locus YAL013W, strain DEP1, stronger effect = lower value 0.994 | locus YAL021C, strain ccr4, stronger effect = lower value 0.97 | locus YAL026C, strain drs2, stronger effect = lower value 0.978 | locus YAL030W, strain snc1, stronger effect = lower value 0.975 | locus YBL061C, strain skt5, stronger effect = lower value 0.973 | locus YBR009C, strain hhf1, stronger effect = lower value 0.983 | locus YBR021W, strain FUR4, stronger effect = lower value 0.969 | locus YBR023C, strain chs3, stronger effect = lower value 0.973 | locus YBR171W, strain sec66, stronger effect = lower value 0.962 | locus YBR229C, strain ROT2, stronger effect = lower value 1.01 | locus YBR231C, strain swc5, stronger effect = lower value 0.956 | locus YBR279W, strain paf1, stronger effect = lower value 0.973 | locus YCL011C, strain gbp2, stronger effect = lower value 0.976 | locus YCL016C, strain dcc1, stronger effect = lower value 0.967 | locus YCL029C, strain bik1, stronger effect = lower value 1.02 | locus YCL061C, strain MRC1, stronger effect = lower value 0.972 | locus YCL069W, strain vba3, stronger effect = lower value 0.979 | locus YCR088W, strain abp1, stronger effect = lower value 0.971 | locus YDL005C, strain med2, stronger effect = lower value 0.974 | locus YDL035C, strain GPR1, stronger effect = lower value 0.982 | locus YDL040C, strain nat1, stronger effect = lower value 0.974 | locus YDL074C, strain BRE1, stronger effect = lower value 0.987 | locus YDL101C, strain DUN1, stronger effect = lower value 1 | locus YDL134C, strain PPH21, stronger effect = lower value 1.01 | locus YDL185W, strain tfp1, stronger effect = lower value 1.02 | locus YDL192W, strain arf1, stronger effect = lower value 1.01 | locus YDR001C, strain nth1, stronger effect = lower value 0.972 | locus YDR069C, strain doa4, stronger effect = lower value 0.986 | locus YDR101C, strain arx1, stronger effect = lower value 1.02 | locus YDR137W, strain rgp1, stronger effect = lower value 0.96 | locus YDR150W, strain NUM1, stronger effect = lower value 0.995 | locus YDR159W, strain sac3, stronger effect = lower value 0.989 | locus YDR162C, strain NBP2, stronger effect = lower value 0.987 | locus YDR195W, strain ref2 0.962 | locus YDR297W, strain sur2, stronger effect = lower value 0.976 | locus YDR318W, strain mcm21, stronger effect = lower value 1.01 | locus YDR334W, strain swr1, stronger effect = lower value 0.968 | locus YDR335W, strain msn5, stronger effect = lower value 0.974 | locus YDR388W, stronger effect = lower value 1.01 | locus YDR392W, strain spt3, stronger effect = lower value 0.985 | locus YDR502C, strain sam2, stronger effect = lower value 1.01 | locus YEL003W, strain gim4, stronger effect = lower value 0.988 | locus YEL037C, strain rad23, stronger effect = lower value 0.971 | locus YEL061C, strain CIN8 (second series), stronger effect = lower value 0.973 | locus YEL061C, strain CIN8, stronger effect = lower value 0.992 | locus YER015W, strain faa2, stronger effect = lower value 0.986 | locus YER016W, strain bim1, stronger effect = lower value 0.98 | locus YER110C, stronger effect = lower value 1.02 | locus YER111C, strain swi4, stronger effect = lower value 0.98 | locus YER155C, strain BEM2 (second series), stronger effect = lower value 0.958 | locus YER155C, strain BEM2, stronger effect = lower value 0.928 | locus YER167W, strain BCK2, stronger effect = lower value 0.994 | locus YFR010W, strain ubp6, stronger effect = lower value 0.968 | locus YGL078C, strain dbp3, stronger effect = lower value 1.01 | locus YGL086W, strain mad1, stronger effect = lower value 1.01 | locus YGL167C, strain pmr1, stronger effect = lower value 0.967 | locus YGL173C, strain kem1, stronger effect = lower value 0.97 | locus YGL227W, strain vid30, stronger effect = lower value 0.969 | locus YGL240W, strain doc1, stronger effect = lower value 0.985 | locus YGL248W, strain PDE1, stronger effect = lower value 1.01 | locus YGL253W, strain hxk2, stronger effect = lower value 0.97 | locus YGR078C, strain PAC10, stronger effect = lower value 0.984 | locus YGR135W, strain pre9, stronger effect = lower value 1.01 | locus YGR229C, strain SMI1, stronger effect = lower value 0.949 | locus YGR252W, strain gcn5, stronger effect = lower value 0.994 | locus YHR013C, strain ard1, stronger effect = lower value 0.953 | locus YHR027C, strain rpn1, stronger effect = lower value 0.993 | locus YHR030C, strain SLT2, stronger effect = lower value 1.01 and 0.98 | locus YHR079C, strain IRE1 (second series), stronger effect = lower value 1.01 | locus YHR079C, strain IRE1, stronger effect = lower value 0.986 | locus YHR094C, strain hxt1, stronger effect = lower value 1.01 | locus YHR129C, strain ARP1, stronger effect = lower value 1.01 | locus YHR142W, strain chs7, stronger effect = lower value 0.965 | locus YHR200W, strain rpn10, stronger effect = lower value 1.01 | locus YIL066C, strain RNR3, stronger effect = lower value 0.989 | locus YIL073C, strain SPO22, stronger effect = lower value 0.989 | locus YIL125W, strain kgd1, stronger effect = lower value 1.01 | locus YIR030C, strain dcg1, stronger effect = lower value 1.02 | locus YJL092W, strain hpr5, stronger effect = lower value 0.983 | locus YJL095W, strain BCK1 (second series), stronger effect = lower value 0.979 | locus YJL095W, strain BCK1, stronger effect = lower value 1 and 1.02 | locus YJL115W, strain asf1, stronger effect = lower value 0.978 | locus YJL129C, strain trk1, stronger effect = lower value 0.963 | locus YJL134W, strain LCB3, stronger effect = lower value 0.996 | locus YJL154C, strain vps35, stronger effect = lower value 0.973 | locus YJL164C, strain tpk1, stronger effect = lower value 0.992 | locus YJL166W, strain qcr8, stronger effect = lower value 0.979 | locus YJL168C, strain set2, stronger effect = lower value 1.01 | locus YJL187C, strain SWE1 (second series), stronger effect = lower value 1.01 | locus YJL187C, strain SWE1, stronger effect = lower value 0.983 | locus YJR043C, strain POL32, stronger effect = lower value 0.99 | locus YJR066W, strain TOR1, stronger effect = lower value 0.956
